Laboratory results published in the supplement of paper PMC10849652.
Targets with a hit are over-represented here; the source holds about 7,900 in all. About 0.6% of all pairs of compound and target were hits.

Assays:
Test in all cases: log2 fold change, soluble protein after heating vs DMSO (PISA); higher = thermal stabilisation; K562 cells, 10 uM, 30 min; active = over 0.2 and 3.5 SD of the protein, either way, in both replicates (recomputed)
erlotinib = compound: C#Cc1cccc(Nc2ncnc3cc(OCCOC)c(OCCOC)cc23)c1 [erlotinib]
Outline: (§1)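 K562 cells at 2×10^6 cells/mL were treated for 30 min with 10 μM compound, and aliquots were heated for 3 min over 48°C-58°C before pooling. Extraction used PBS with 0.5% NP-40 at 4°C, and soluble protein was the supernatant after 21,000xg for 90 min, measured by TMTpro 16plex LC-MS/MS with channel sums equalised. Thermal stability values, relative to control samples and from duplicates, are log2 fold changes.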

[1] = compound: C/C(=N\NC(=O)C1=CC(=CC=C1)S(=O)(=O)N2CCOCC2)/C3=C(C=CC(=C3)Cl)O
Outline: as §1

[2] = compound: C1=CC(=C(C=C1Cl)C2=NC3=NC=CN=C3C(=N2)NC4=CC=NC=C4)F
Outline: as §1

[3] = compound: C1=CC(=CC=C1C2=NC3=C(N2)C=C(C=C3)C(=O)N)OC4=CC=C(C=C4)Cl
Outline: as §1

[4] = compound: C1=CC2=C(C=CC(=C2)/C=C\3/C(=O)NC(=NCC4=CC=CS4)S3)N=C1
Outline: as §1

[5] = compound: C1=CC2=NC=CN=C2C=C1/C=C/3\C(=O)NC(=O)S3
Outline: as §1

[6] = compound: C1=CC=C(C=C1)C2=NC(=C(N2)C3=CC=NC=C3)C4=CC(=C(C=C4)Cl)O
Outline: as §1

[7] = compound: C1=CC=C2C(=C1)C3=NNC4=CC=CC(=C43)C2=O
Outline: as §1

[8] = compound: C1CCN(C1)C(=O)NC2=CC=CC(=C2)NC3=NC=C(C(=N3)NCCC4=CN=CN4)Br
Outline: as §1

[9] = compound: C1CN(CCC1(CC2=CC=C(C=C2)Cl)N)C3=NC=NC4=C3C=CN4
Outline: as §1

IRAK-1-4 Inhibitor I = compound: C1COCCN1CCN2C3=CC=CC=C3N=C2NC(=O)C4=CC(=CC=C4)[N+](=O)[O-] [IRAK-1-4 Inhibitor I]
Outline: as §1

ibrutinib = compound: C=CC(=O)N1CCC[C@@H](n2nc(-c3ccc(Oc4ccccc4)cc3)c3c(N)ncnc32)C1 [ibrutinib]
Outline: as §1

[10] = compound: CC(=O)c1cnc2ccc(-c3cc(Cl)c(O)c(Cl)c3)nc2c1N[C@H]1CC[C@H](CN(C)C)CC1
Outline: as §1

ralimetinib = compound: CC(C)(C)Cn1c(N)nc2ccc(-c3[nH]c(C(C)(C)C)nc3-c3ccc(F)cc3)nc21 [ralimetinib]
Outline: as §1

[11] = compound: CC(C)(O)CC(=O)NCCn1ccc2ncnc(Nc3ccc(Oc4cccc(C(F)(F)F)c4)c(Cl)c3)c21
Outline: as §1

[12] = compound: CC(C)C1=C2N=C(C=C(N2N=C1)NCC3=CC=CC=C3)NCCCCCCN
Outline: as §1

[13] = compound: CC(C)C[C@@H](C=O)NC(=O)[C@H](CC(C)C)NC(=O)[C@H](CC(C)C)NC(=O)OCc1ccccc1
Outline: as §1

pinometostat = compound: CC(C)N(C[C@H]1O[C@@H](n2cnc3c(N)ncnc32)[C@H](O)[C@@H]1O)[C@H]1C[C@@H](CCc2nc3cc(C(C)(C)C)ccc3[nH]2)C1 [pinometostat]
Outline: as §1

[14] = compound: CC1=C(C(CC(=O)N1)C2=CC=C(C=C2)C(F)(F)F)C(=O)NC3=C(C=C4C(=C3)C=NN4)F
Outline: as §1

[15] = compound: CC1=C(C2=C(C=C1)C(=O)C3=CC=CC=C3N2CCCN)C
Outline: as §1

Measured: log2 fold change

ATL2 (UniProt Q8NHH9)
UniProt Q8NHH9, sequence (Q8NHH9 whole entry, looked up): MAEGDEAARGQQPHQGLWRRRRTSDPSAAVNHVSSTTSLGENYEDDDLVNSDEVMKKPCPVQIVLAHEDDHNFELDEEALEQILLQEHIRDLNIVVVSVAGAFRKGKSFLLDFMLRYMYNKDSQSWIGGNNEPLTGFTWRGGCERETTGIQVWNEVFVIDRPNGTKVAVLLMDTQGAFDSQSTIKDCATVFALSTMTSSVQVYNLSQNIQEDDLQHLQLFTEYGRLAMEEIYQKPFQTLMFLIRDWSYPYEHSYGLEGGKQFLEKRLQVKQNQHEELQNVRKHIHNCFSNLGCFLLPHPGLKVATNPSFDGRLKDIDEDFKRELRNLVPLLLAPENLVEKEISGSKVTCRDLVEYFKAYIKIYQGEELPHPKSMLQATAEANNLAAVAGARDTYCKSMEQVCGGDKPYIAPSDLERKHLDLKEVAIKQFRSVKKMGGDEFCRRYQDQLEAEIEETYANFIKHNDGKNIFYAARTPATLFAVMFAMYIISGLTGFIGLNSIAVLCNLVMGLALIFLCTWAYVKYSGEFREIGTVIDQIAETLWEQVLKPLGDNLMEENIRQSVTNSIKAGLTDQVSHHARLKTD
inactive: erlotinib -0.004 | [1] 0 | [2] 0.081 | [3] 0.004 | [4] 0.049 | [5] 0.012 | [6] 0.049 | [7] 0.014 | [8] 0.077 | [9] 0 | IRAK-1-4 Inhibitor I 0.011 | ibrutinib 0.006 | [10] -0.058 | ralimetinib -0.116 | [11] -0.087 | [12] 0.054 | [13] -0.001 | pinometostat 0.035 | [14] -0.016 | [15] 0.169

BZW1 isoform 3 (UniProt Q7L1Q6)
UniProt Q7L1Q6, sequence (Q7L1Q6 whole entry, looked up): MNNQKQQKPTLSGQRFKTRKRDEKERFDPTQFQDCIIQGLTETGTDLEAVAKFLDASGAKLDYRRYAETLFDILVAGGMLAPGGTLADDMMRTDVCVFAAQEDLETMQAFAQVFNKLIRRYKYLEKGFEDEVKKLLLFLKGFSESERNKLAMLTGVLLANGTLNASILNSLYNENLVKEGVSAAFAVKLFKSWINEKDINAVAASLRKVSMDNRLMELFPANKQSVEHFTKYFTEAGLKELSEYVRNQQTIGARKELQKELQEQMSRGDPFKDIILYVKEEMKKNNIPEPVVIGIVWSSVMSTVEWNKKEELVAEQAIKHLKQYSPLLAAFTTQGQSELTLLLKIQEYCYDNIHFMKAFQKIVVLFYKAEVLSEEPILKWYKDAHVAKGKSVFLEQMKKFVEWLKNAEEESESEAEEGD
inactive: erlotinib 0.049 | [1] 0.176 | [2] -0.001 | [3] -0.088 | [4] 0.054 | [5] 0.019 | [6] 0.042 | [7] 0.039 | [8] -0.059 | [9] -0.101 | IRAK-1-4 Inhibitor I -0.118 | ibrutinib -0.123 | [10] 0.005 | ralimetinib 0.049 | [11] -0.296 | [13] 0.007 | pinometostat 0.123 | [14] 0.006 | [15] 0.068
active: [12] -0.422

ALDH2 (UniProt P05091)
UniProt P05091, sequence (P05091 whole entry, looked up): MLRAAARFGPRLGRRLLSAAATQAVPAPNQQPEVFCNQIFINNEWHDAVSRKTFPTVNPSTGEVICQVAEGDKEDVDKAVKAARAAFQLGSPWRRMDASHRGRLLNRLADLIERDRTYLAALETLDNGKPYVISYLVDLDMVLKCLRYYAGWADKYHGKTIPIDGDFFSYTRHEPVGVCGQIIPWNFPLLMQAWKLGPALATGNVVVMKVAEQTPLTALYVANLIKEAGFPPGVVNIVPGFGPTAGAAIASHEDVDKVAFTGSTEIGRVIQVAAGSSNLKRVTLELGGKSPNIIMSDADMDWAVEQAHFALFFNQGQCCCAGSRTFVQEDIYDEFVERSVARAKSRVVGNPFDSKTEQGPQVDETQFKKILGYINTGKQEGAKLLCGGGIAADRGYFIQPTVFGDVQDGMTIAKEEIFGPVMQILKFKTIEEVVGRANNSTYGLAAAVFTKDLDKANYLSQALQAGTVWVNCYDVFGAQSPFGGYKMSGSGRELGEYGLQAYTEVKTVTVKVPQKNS
inactive: erlotinib -0.009 | [1] 0.121 | [2] 0.039 | [3] 0.021 | [4] 0.096 | [5] 0.022 | [6] -0.019 | [7] 0.097 | [8] -0.041 | [9] 0.02 | IRAK-1-4 Inhibitor I 0.005 | ibrutinib 0.002 | [10] -0.005 | ralimetinib -0.086 | [11] -0.037 | [12] 0.018 | [13] -0.032 | pinometostat -0.034 | [14] -0.046 | [15] 0.063

ALG5 (UniProt Q9Y673)
UniProt Q9Y673, sequence (Q9Y673 whole entry, looked up): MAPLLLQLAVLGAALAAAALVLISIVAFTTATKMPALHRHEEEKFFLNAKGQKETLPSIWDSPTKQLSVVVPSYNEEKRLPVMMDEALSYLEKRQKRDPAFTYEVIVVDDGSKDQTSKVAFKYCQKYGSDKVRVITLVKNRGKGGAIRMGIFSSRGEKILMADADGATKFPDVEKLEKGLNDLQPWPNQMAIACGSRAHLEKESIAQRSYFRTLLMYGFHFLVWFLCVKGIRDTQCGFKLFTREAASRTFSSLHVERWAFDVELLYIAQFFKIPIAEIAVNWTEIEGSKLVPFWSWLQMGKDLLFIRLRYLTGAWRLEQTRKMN
inactive: erlotinib -0.008 | [1] 0.014 | [2] 0.071 | [3] 0.008 | [4] 0.023 | [5] 0.003 | [6] 0.009 | [7] 0.048 | [8] -0.026 | [9] -0.007 | IRAK-1-4 Inhibitor I 0.026 | ibrutinib -0.043 | ralimetinib 0.009 | [11] -0.009 | [12] -0.004 | [13] 0 | pinometostat -0.002 | [14] -0.057 | [15] 0.07
active: [10] -0.281

BAP1 (UniProt Q92560)
inactive: erlotinib 0.182 | [1] -0.013 | [2] -0.142 | [3] -0.048 | [4] -0.128 | [5] 0.06 | [6] -0.104 | [7] -0.05 | [8] -0.078 | [9] -0.088 | IRAK-1-4 Inhibitor I -0.038 | ibrutinib -0.056 | [10] -0.125 | ralimetinib 0.06 | [11] -0.014 | [12] -0.217 | [13] 0.048 | pinometostat 0.163 | [14] -0.116 | [15] -0.17

ATF7 isoform 6 (UniProt P17544)
UniProt P17544, sequence (P17544 whole entry, looked up): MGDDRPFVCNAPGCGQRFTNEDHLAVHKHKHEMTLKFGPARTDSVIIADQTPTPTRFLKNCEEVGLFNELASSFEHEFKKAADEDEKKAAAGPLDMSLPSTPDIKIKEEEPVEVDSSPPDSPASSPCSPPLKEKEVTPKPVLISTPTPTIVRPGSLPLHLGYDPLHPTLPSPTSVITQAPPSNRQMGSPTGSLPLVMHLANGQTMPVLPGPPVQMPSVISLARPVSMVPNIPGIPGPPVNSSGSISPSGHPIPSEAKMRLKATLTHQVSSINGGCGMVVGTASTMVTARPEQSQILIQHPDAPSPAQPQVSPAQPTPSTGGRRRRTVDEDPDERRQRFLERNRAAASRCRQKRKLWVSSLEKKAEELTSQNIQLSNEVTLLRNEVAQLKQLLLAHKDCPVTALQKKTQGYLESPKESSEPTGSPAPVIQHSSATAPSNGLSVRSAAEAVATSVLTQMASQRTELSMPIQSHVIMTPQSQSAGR
inactive: erlotinib -0.011 | [1] -0.148 | [2] -0.043 | [3] 0.021 | [4] 0.032 | [5] -0.055 | [6] 0.08 | [7] 0.085 | [8] -0.004 | [9] -0.117 | IRAK-1-4 Inhibitor I -0.031 | ibrutinib 0.199 | [10] 0.183 | ralimetinib 0.089 | [11] -0.042 | [12] 0.138 | [13] -0.14 | pinometostat 0.019 | [14] -0.082 | [15] 0.22

ALG14 (UniProt Q96F25)
UniProt Q96F25, sequence (Q96F25 whole entry, looked up): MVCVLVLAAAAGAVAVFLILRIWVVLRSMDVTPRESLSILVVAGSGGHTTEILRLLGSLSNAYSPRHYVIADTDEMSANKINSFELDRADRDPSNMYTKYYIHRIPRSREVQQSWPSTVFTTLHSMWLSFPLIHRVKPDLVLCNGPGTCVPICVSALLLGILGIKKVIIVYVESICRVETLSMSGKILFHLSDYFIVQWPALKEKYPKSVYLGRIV
inactive: erlotinib 0.111 | [1] 0.018 | [2] -0.128 | [3] -0.085 | [4] 0.084 | [5] 0.088 | [6] 0.053 | [7] 0.002 | [8] -0.061 | [9] 0.014 | IRAK-1-4 Inhibitor I 0.007 | ibrutinib 0.104 | [10] -0.157 | ralimetinib -0.12 | [11] -0.115 | [12] -0.098 | [13] 0.093 | pinometostat 0.038 | [14] 0.002 | [15] 0.195

ACP1 isoform 2 (UniProt P24666)
UniProt P24666, sequence (P24666 whole entry, looked up): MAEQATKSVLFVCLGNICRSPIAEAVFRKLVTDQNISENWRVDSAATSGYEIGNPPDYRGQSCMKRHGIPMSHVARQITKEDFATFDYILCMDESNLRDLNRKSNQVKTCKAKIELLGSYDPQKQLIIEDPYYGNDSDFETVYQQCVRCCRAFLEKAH
active: [11] -0.264 | [15] -0.296
inactive: erlotinib 0.072 | [1] 0.011 | [2] 0.038 | [3] 0.024 | [4] 0.029 | [5] -0.008 | [6] -0.018 | [7] 0 | [8] 0.004 | [9] -0.039 | IRAK-1-4 Inhibitor I -0.082 | ibrutinib -0.028 | [10] -0.013 | ralimetinib 0.009 | [12] -0.109 | [13] -0.039 | pinometostat 0.073 | [14] -0.061

AGRN (UniProt O00468)
inactive: erlotinib 0.064 | [1] -0.013 | [2] -0.039 | [3] -0.125 | [4] 0.071 | [5] -0.048 | [7] 0.024 | [8] -0.091 | [9] 0.05 | IRAK-1-4 Inhibitor I -0.205 | ibrutinib 0.09 | [10] -0.025 | ralimetinib 0.125 | [11] -0.022 | [12] 0.156 | [13] -0.066 | pinometostat -0.005 | [14] 0.078 | [15] 0.014
active: [6] 0.366

ATP11A (UniProt P98196)
UniProt P98196, sequence (P98196 whole entry, looked up): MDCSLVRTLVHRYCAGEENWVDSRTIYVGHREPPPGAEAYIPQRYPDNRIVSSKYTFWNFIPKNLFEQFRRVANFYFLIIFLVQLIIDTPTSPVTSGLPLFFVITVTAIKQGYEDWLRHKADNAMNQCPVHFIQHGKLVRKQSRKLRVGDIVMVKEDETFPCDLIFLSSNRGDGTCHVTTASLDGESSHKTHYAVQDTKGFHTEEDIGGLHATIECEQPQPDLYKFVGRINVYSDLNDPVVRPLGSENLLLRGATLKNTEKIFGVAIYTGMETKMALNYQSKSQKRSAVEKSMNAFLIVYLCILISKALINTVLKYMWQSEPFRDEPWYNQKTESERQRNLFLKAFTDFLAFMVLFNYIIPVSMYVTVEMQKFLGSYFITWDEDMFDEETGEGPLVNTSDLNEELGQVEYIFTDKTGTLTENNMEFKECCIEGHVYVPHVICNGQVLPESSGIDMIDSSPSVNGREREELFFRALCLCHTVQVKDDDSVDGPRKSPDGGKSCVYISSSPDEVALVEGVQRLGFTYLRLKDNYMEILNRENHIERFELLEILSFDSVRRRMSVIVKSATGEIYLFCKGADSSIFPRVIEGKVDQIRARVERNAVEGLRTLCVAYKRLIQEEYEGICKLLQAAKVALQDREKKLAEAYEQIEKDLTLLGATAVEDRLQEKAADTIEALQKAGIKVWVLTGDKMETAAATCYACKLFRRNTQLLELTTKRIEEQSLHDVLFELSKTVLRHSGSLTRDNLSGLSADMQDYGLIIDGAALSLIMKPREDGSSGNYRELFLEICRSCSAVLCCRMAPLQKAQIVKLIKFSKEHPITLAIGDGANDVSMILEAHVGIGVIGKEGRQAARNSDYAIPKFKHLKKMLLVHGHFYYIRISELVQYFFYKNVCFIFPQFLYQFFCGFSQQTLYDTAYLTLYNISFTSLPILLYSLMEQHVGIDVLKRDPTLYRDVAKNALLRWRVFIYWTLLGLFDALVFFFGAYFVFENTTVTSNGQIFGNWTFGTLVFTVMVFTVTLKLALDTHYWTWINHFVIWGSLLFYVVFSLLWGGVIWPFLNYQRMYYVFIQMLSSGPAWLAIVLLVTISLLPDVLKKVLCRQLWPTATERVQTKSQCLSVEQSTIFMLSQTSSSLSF
inactive: erlotinib -0.038 | [1] 0.015 | [2] 0.004 | [3] 0.005 | [4] -0.038 | [5] 0.035 | [6] -0.048 | [7] -0.085 | [8] -0.035 | [9] 0.012 | IRAK-1-4 Inhibitor I -0.003 | ibrutinib 0.007 | [10] 0.018 | ralimetinib 0 | [11] -0.026 | [12] 0.073 | [13] 0.052 | pinometostat 0.004 | [14] 0.05 | [15] 0.036

AIP (UniProt O00170)
inactive: erlotinib 0.035 | [1] 0.096 | [2] 0.133 | [3] -0.006 | [4] 0.042 | [5] 0.048 | [6] -0.01 | [7] 0.011 | [8] 0.005 | [9] -0.026 | IRAK-1-4 Inhibitor I 0 | ibrutinib -0.047 | [10] 0.007 | ralimetinib 0.006 | [11] -0.094 | [12] -0.074 | [13] -0.018 | pinometostat -0.027 | [14] -0.035 | [15] -0.026

AKR1C2 (UniProt P52895)
inactive: erlotinib 0.07 | [1] 0.014 | [2] -0.101 | [3] -0.092 | [4] 0.001 | [5] 0.085 | [6] 0.292 | [7] -0.038 | [8] 0.044 | [9] -0.028 | IRAK-1-4 Inhibitor I -0.218 | ibrutinib 0.006 | [10] -0.043 | ralimetinib -0.015 | [11] 0.099 | [12] -0.16 | [13] -0.043 | pinometostat 0.049 | [14] 0.008 | [15] -0.063

AARSD1 isoform 3 (UniProt Q9BTE6)
active: [1] -0.736
inactive: erlotinib 0.05 | [2] 0.113 | [3] -0.014 | [4] -0.027 | [5] 0.008 | [6] -0.015 | [7] 0.053 | [8] -0.006 | [9] -0.086 | IRAK-1-4 Inhibitor I 0.002 | ibrutinib -0.074 | [10] 0.029 | ralimetinib -0.038 | [11] -0.017 | [12] -0.177 | [13] 0.069 | pinometostat -0.01 | [14] -0.027 | [15] -0.126

AGPS (UniProt O00116)
UniProt O00116, sequence (O00116 whole entry, looked up): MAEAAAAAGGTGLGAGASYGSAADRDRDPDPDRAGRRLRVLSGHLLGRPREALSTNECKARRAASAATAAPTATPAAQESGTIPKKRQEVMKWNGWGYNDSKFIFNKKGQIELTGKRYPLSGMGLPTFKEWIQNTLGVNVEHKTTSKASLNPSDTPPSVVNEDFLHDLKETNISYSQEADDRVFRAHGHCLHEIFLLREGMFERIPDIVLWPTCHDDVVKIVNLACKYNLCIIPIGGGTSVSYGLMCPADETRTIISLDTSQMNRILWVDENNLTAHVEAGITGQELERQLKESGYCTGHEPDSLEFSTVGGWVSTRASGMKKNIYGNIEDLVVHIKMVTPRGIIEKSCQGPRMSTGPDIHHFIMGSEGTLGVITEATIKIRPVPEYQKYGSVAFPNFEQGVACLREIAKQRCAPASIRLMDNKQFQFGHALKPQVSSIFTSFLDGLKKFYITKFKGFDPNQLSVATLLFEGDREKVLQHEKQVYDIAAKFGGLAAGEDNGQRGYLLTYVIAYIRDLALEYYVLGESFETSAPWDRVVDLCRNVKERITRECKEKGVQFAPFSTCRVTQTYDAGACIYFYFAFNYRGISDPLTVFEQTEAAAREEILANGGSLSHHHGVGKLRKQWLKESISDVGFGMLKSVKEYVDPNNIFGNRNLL
inactive: erlotinib 0.046 | [1] 0.055 | [2] 0.092 | [4] 0.055 | [5] 0.031 | [6] 0.175 | [7] 0.043 | [8] -0.01 | [9] 0.077 | IRAK-1-4 Inhibitor I 0.025 | ibrutinib -0.005 | [10] -0.028 | ralimetinib 0.007 | [11] -0.008 | [12] -0.123 | [13] -0.025 | pinometostat -0.041 | [14] -0.025 | [15] 0.031
active: [3] 0.256

BCCIP (UniProt Q9P287)
active: [15] 0.255
inactive: erlotinib -0.024 | [1] 0.045 | [2] 0.019 | [3] -0.027 | [4] -0.029 | [5] 0.015 | [6] 0.013 | [7] 0.035 | [8] -0.036 | [9] 0.114 | IRAK-1-4 Inhibitor I -0.025 | ibrutinib -0.063 | [10] -0.06 | ralimetinib -0.005 | [11] 0.002 | [12] 0.035 | [13] 0.015 | pinometostat 0.073 | [14] -0.041

AKT1 (UniProt P31749)
UniProt P31749, sequence (P31749 whole entry, looked up): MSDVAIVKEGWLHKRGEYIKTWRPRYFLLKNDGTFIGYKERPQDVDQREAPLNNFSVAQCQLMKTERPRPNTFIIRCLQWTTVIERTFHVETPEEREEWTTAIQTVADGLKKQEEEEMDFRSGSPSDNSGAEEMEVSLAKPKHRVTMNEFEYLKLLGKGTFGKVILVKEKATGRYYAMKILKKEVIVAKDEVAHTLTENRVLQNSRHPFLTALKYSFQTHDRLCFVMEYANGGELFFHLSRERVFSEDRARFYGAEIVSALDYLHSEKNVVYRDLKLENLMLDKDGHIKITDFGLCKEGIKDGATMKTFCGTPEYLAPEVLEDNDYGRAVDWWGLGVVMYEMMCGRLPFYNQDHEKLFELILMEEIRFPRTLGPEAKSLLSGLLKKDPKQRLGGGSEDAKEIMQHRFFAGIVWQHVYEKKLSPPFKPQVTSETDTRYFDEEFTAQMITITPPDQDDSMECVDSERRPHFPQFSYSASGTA
inactive: erlotinib 0.095 | [1] 0.034 | [2] 0.101 | [3] -0.067 | [4] 0 | [5] 0.184 | [6] 0.117 | [7] 0.059 | [8] -0.026 | [9] 0.164 | IRAK-1-4 Inhibitor I -0.014 | ibrutinib -0.244 | [10] 0.03 | ralimetinib -0.023 | [11] 0.01 | [12] -0.141 | [13] 0.07 | pinometostat -0.051 | [14] -0.161 | [15] -0.038
